Screening results deposited in PubChem by Broad Institute.
Only a selection was taken, and hits are over-represented in it overall.
CD40 NFkB inh: CD40 pathway inhibition in BL2 cells; BL2 NF-kB luciferase reporter, CD40L-induced, 4 h; 83,000 compounds, 0.94% hits; inhibition, % at 10 µM;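 active means mean inhibition of at least 50% with a set share of replicates also reaching that level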
Large screens that a line does not name were inactive; ! = not active in a repeat; [ ] = remark or other dose.

CCCNC(=O)[C@H]1[C@H](CO)[C@H]2Cn3c(ccc(-c4ccccc4)c3=O)[C@@H]1N2C(=O)Nc1ccccc1	none
O=C(C[C@@H]1C=C[C@@H](NC(=O)NC2CCCC2)[C@H](CO)O1)NCc1ccc(F)cc1	none
CCCCn1c(=N)n(CC(=O)O)c2ccccc21	none
S=C(N/N=C1\CCc2ccccc21)NC1CCCCC1	CD40 NFkB inh 62
NC(=S)NN=Cc1c[nH]c2nccnc12	CD40 NFkB inh 67
CC(=NNc1nc2ccccc2o1)c1cc2ccccc2cn1	none
CCC(C)c1ccc(NC(=S)NC(C)C2CCCO2)cc1 (stereo not given)	none
C[C@H]1CN(C)C(=O)Cc2cc(N)ccc2O[C@H]1CN(C)S(C)(=O)=O	none
O=C(Nc1ccccc1)N1CC(=O)N2[C@H](C1)[C@H](c1ccc(C#CC3CCCC3)cc1)[C@@H]2CO	none
O=C1NCCOCc2cn(nn2)CCC[C@@H]1Cc1ccccc1	none
COc1ccc(C=C(C(C)=O)C(=O)c2ccccc2)cc1	none
c1ccc(-c2ccc(-c3ccccn3)nn2)nc1	CD40 NFkB inh 52
O=C(CN1CCOCC1)N1[C@H](CO)[C@H]2c3ccccc3NC[C@H]21	none
CC(=O)c1ccc(NC(=O)c2noc3c2CCC3)cc1	CD40 NFkB inh 58
C/C=C/c1ccccc1[C@H]1[C@@H](C#N)N(c2ncc(CC)s2)[C@@H]1CO	none
CC1CCN(C(C)C(=O)Nc2ccc(S(=O)(=O)N3CCCC3)cc2)CC1 (stereo not given)	none
CC(C)CN(C(=O)COC(=O)c1cnc(Cl)c(Cl)c1)c1c(N)n(Cc2ccccc2)c(=O)[nH]c1=O	none
Cc1ccccc1NC(=O)c1nc(S(C)(=O)=O)ncc1Cl	CD40 NFkB inh 104
C[C@H](CO)N1C[C@H](C)[C@H](CN(C)S(=O)(=O)c2ccccc2)OCc2ccccc2-c2c(n(C)c3ccccc23)C1=O	none
CN(C)C(=O)c1ccc(-c2ccc(C3[C@H]4CNC[C@@H]3N4Cc3ccccn3)cc2)cc1 (stereo not given in full)	none
COc1ccc(NC(=O)CN(C)C(=O)CNC(=O)c2ccc(C)s2)cc1	none
COc1ccc(S(=O)(=O)N(C)C[C@@H]2OCCCC[C@@H](C)Oc3ccc(NC(=O)Nc4ccc(F)cc4)cc3C(=O)N([C@H](C)CO)C[C@@H]2C)cc1	none
CC(=O)Nc1nccc(-c2cc(-c3ccccc3)no2)n1	none
O=C(Cc1ccccc1)N1CC[C@@H]2[C@@H](CO)Nc3ccc(-c4cccc(F)c4)cc3[C@@H]21	none
O=C(C[C@@H]1CC[C@H]2[C@@H](COC[C@H](O)CN2CC2CCCC2)O1)NCc1ccc(Cl)cc1	none
CC1(CCC(=O)O)C(=O)CCC2C1CCC1(C)C2CCC1(C)O (stereo not given)	none
N#C[C@H]1[C@H](c2ccccc2-c2ccccc2)[C@@H](CO)N1C(=O)NC1CCCC1	none
O=C(c1ccc(F)cc1)N1CC(=O)N2[C@H](CO)[C@@H](c3ccc(C#CCC4CCCC4)cc3)[C@H]2C1	none
COc1ccccc1NC(=O)c1ccccc1NC(=O)c1ccccn1	none
O=C1CCCCC1C(O)(C(=O)c1ccccc1)c1ccccc1 (stereo not given)	none
COc1ccc(N=C2NN=C(c3ccc4c(c3)OCCO4)CS2)cc1	none
CCOC(=O)C1(C)CCCN1C(=O)c1cccc2ccccc12 (stereo not given)	none
C[C@H]1CN([C@@H](C)CO)C(=O)c2c(c3ccccc3n2C)-c2ccccc2CO[C@H]1CN(C)C(=O)Nc1cccc(Cl)c1Cl	none
Cc1noc(C)c1S(=O)(=O)N(C)C[C@@H]1OCCCC[C@H](C)Oc2ccc(N(C)C)cc2C(=O)N([C@H](C)CO)C[C@H]1C	none
Cc1c(CCOC(=O)CC23CC4CC(CC(C)(C4)C2)C3)sc[n+]1CC(=O)c1ccccc1	CD40 NFkB inh 69.7
O=C(NCCc1ccccc1)c1cccc(N2CCCC2=O)c1	CD40 NFkB inh 71.0
CCCNC(=O)C[C@@H]1CC[C@H]2[C@@H](COc3ccc(NC(=O)NCCC)cc3C(=O)N2C)O1	none
COc1ccc(-c2ccc3c(c2)[C@@H]2[C@@H](CCN2C(=O)c2cccc(F)c2)[C@H](CO)N3C)cc1	none
COc1ccc(C#Cc2ccc([C@@H]3[C@H](CO)N4CCCCN(C(=O)c5ccncc5)C[C@@H]34)cc2)cc1	none
CCCS(=O)c1nc(C)cc(C)c1S(C)(=O)=O (stereo not given)	none
CC(=O)N(C)C[C@H]1Oc2ccc(NS(C)(=O)=O)cc2CC(=O)N(C)C[C@H]1C	none
O=C(N1CCOCC1)N1CCN(S(=O)(=O)c2ccc(Cl)cc2)C1	none
c1ccc(-c2nccc(-c3ccc4c(c3)OCO4)n2)cc1	none
CCOc1ccc(Oc2ccc(C(F)(F)F)cc2NC(=O)C2=COCCO2)cc1	none
C[C@@H]1CN([C@@H](C)CO)C(=O)c2ccccc2-c2ccccc2CO[C@@H]1CN(C)Cc1ccccc1C(F)(F)F	CD40 NFkB inh 53[25 µM]
COc1cccc(S(=O)(=O)N2CC[C@H]3[C@@H](CO)N(C)c4ccc(C#Cc5cccnc5)cc4[C@H]32)c1	none
C/C=C/c1ccc([C@H]2[C@H](CO)N(C(C)=O)[C@H]2CN(C)C(=O)c2ccccn2)cc1	none
C[C@@H]1CN([C@H](C)CO)C(=O)CCCn2nncc2CO[C@H]1CN(C)CC1CCCCC1	none
Nc1c(C(=O)N2CCOCC2)sc2nc3c(cc12)CCCC3	CD40 NFkB inh 69
O=C(CCS(=O)(=O)c1ccccc1)N(CCCN1CCOCC1)c1nc2ccc(F)cc2s1	CD40 NFkB inh 72.2
O=C(C[C@@H]1CC[C@H]2NC[C@H](O)COC[C@@H]2O1)NCCc1ccncc1	none
CC(C)NC(=O)N(C)C[C@@H]1Oc2ccc(NS(C)(=O)=O)cc2CC(=O)N(C)C[C@@H]1C	none
COc1ccc(CN2CC(C(=O)N3CC(C)CC(C)C3)CC2=O)cc1 (stereo not given)	none
CCc1ccc(C(=O)COC(=O)CNC(=O)C2CCCCC2)cc1	CD40 NFkB inh 65.8
CCN(CC(=O)Nc1ccccc1C(F)(F)F)C(=O)Cc1sc(C)nc1-c1ccc(F)cc1	none
Cc1noc(C)c1S(=O)(=O)Nc1cccc2c1O[C@H](CN(C)Cc1ccccc1)[C@H](C)CN([C@H](C)CO)C2=O	none
CCNC(=O)COC(=O)c1cccc(Br)c1	none
CCS(=O)(=O)N1CC2(CN(C(=O)Cc3ccccn3)[C@H](CO)c3[nH]c4cc(OC)ccc4c32)C1	none
c1ccc(-c2nc(N3CCCCCC3)c3ccccc3n2)nc1	CD40 NFkB inh 53
COCC(=O)Nc1ccc2c(c1)OC[C@H](C)N(C)C[C@@H](C)[C@H](OC)CN(C)C2=O	none
N#Cc1cccc(-c2ccc(C3[C@@H]4CN(S(=O)(=O)c5ccccc5)C[C@H]3N4)cc2)c1 (stereo not given in full)	none
C#C[C@]1(O)CC[C@H]2[C@@H]3CCc4cc(OC)ccc4[C@H]3CC[C@@]21C	none
C[C@H]1CN([C@@H](C)CO)C(=O)c2cc(-c3cncnc3)cnc2O[C@@H]1CN(C)Cc1ccncc1	none
COc1ccc(C(=O)OCC(=O)Nc2ccc(OC)c(S(=O)(=O)N3CCCCC3)c2)cc1[N+](=O)[O-]	none
O=C(CCl)N=c1sccn1Cc1ccc(Cl)cc1Cl	CD40 NFkB inh 88.9
C[C@@H]1CN([C@@H](C)CO)C(=O)c2cc(C3=CCCCC3)cnc2O[C@@H]1CN(C)C(=O)Cc1ccccc1	none
Cc1ccccc1S(=O)(=O)N1[C@H](C#N)[C@@H](c2ccc(C#CC3CCCCC3)cc2)[C@@H]1CO	none
O=C(NC1CCCC1)[C@@H]1[C@@H](CO)[C@@H]2Cn3c(cccc3=O)[C@H]1N2CC1CCCC1	none
Cc1noc(C)c1S(=O)(=O)N(C)C[C@@H]1OCc2ccccc2-c2c(n(C)c3ccccc23)C(=O)N([C@@H](C)CO)C[C@H]1C	none
CO[C@@H]1CN(C)C(=O)c2cc(NC(=O)c3ccc4c(c3)OCO4)ccc2OC[C@@H](C)N(CCC(F)(F)F)C[C@@H]1C	none
C[C@H](CO)N1C[C@H](C)[C@H](CN(C)C(=O)Nc2cccc(Cl)c2Cl)OCc2ccccc2-c2c(n(C)c3ccccc23)C1=O	CD40 NFkB inh 65[25 µM]
Cc1cc(=O)oc2cc(OC(C)C(=O)N3CCOCC3)c(Cl)cc12 (stereo not given)	none
Cc1ccccc1-c1ccc(C2[C@@H]3CN(C(=O)Nc4ccc(F)cc4)C[C@H]2N3)cc1 (stereo not given in full)	none
Cc1ccc(NCC(=O)N/N=C/c2ccncc2)cc1	none
CCOC(=O)C1(C(=O)OCC)NC(=O)CC1C(C)C (stereo not given)	none
CC(C)NC(=O)N1C[C@H]2[C@@H](c3ccccc31)[C@H](CO)N2C(=O)Nc1ccccc1	none
COc1cccc(-c2ccc(C3[C@@H]4CN(C(=O)C5CC5)C[C@H]3N4)cc2)c1 (stereo not given in full)	CD40 NFkB inh 63.0!
